# Publication PMC7862700, “An all-to-all approach to the identification of sequence-specific readers for epigenetic DNA modifications on cytosine”
# Columns and labels:
# Assay in all cases: DAPPL (digital affinity profiling via proximity ligation, sequencing); 10 mM Tris-HCl pH 7.5, 50 mM NaCl, 1 mM DTT, 4% glycerol, room temperature, 30 min; GST-TFs on glutathione beads, 16-mer random dsDNA library, 0.1% formaldehyde crosslink after washing; high values mean tight binding
# FLI1 = molecular target: T1, FLI1 (Homo sapiens, UniProt Q01543 1-452); settings: protein: recombinant; tags: N-terminal GST; dsDNA, one strand shown
# T1 sequence: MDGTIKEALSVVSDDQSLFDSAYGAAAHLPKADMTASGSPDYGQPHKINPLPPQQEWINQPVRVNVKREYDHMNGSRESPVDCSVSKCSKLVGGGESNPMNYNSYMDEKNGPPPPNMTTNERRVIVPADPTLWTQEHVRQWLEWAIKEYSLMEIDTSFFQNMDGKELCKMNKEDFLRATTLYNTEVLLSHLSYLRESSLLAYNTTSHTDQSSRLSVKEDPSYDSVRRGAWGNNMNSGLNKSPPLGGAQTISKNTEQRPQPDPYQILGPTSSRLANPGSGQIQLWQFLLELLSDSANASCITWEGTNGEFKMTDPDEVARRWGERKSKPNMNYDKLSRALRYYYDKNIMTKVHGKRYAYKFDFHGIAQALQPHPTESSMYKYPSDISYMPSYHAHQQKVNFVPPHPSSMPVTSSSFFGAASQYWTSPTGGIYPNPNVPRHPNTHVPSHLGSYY
# Summary of the method: (§1)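 Human transcription factors fused to GST were expressed in yeast, captured on glutathione beads, given DNA barcodes and pooled with a GST-only negative control. Pools were incubated with 200 nmole of a 16-mer random double-stranded DNA library in Tris/NaCl/DTT/glycerol buffer at room temperature for 30 min. They were then washed, crosslinked with 0.1% formaldehyde, proximity-ligated (BsaI/T4 ligase, 1 h, 37 °C), PCR-amplified and sequenced on an Illumina NextSeq500. Binding signal is each 6-mer's read frequency for a factor divided by its frequency for the GST control.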
# ELK1 = molecular target: T2, ELK1 (Homo sapiens, UniProt P19419 1-428); settings: protein: recombinant; tags: N-terminal GST; dsDNA, one strand shown
# T2 sequence: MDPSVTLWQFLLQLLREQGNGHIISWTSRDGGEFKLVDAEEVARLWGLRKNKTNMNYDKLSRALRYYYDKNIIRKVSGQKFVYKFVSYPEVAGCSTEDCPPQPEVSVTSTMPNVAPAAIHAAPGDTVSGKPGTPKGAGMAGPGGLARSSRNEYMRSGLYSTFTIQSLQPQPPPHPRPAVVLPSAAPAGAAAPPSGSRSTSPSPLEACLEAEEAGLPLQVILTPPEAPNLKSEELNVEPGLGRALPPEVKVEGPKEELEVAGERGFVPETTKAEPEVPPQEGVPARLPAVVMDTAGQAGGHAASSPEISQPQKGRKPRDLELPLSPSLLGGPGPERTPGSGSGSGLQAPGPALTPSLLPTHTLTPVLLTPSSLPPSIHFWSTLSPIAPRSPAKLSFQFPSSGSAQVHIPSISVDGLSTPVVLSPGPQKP
# Summary of the method: as §1
# GABPA = molecular target: T3, GABPA (Homo sapiens, UniProt Q06546 1-454); settings: protein: recombinant; tags: N-terminal GST; dsDNA, one strand shown
# T3 sequence: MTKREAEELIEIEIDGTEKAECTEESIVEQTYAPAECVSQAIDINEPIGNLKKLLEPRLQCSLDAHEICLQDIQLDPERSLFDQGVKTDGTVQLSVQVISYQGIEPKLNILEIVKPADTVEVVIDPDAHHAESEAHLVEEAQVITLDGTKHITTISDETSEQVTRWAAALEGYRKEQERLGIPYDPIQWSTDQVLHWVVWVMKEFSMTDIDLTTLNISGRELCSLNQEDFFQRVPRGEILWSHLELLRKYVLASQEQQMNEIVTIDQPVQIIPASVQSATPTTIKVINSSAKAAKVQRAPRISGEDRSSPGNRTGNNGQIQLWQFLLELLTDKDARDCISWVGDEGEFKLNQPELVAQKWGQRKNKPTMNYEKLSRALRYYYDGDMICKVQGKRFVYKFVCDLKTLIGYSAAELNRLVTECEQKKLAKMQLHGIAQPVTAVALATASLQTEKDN
# Summary of the method: as §1
# ERG = molecular target: T4, ERG (Homo sapiens, UniProt P11308 1-479); settings: protein: recombinant; tags: N-terminal GST; dsDNA, one strand shown
# T4 sequence: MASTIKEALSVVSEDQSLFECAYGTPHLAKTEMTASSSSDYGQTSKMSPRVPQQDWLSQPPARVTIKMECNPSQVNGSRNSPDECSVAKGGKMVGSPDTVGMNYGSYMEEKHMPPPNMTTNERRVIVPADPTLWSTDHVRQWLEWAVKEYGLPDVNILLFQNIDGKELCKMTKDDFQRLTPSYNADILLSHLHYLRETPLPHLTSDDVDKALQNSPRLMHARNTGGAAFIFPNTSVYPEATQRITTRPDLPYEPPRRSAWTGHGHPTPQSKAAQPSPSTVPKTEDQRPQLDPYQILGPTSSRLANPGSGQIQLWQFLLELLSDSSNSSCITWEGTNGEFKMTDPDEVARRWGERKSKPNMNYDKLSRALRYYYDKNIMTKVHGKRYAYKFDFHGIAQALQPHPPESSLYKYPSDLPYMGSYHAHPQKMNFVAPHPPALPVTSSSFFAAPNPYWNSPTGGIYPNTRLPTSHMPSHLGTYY
# Summary of the method: as §1
# ELF1 = ELF1 (Homo sapiens, UniProt P32519 1-619); settings: protein: recombinant; tags: N-terminal GST; dsDNA, one strand shown
# Summary of the method: as §1
# EHF = molecular target: T5, EHF (Homo sapiens, UniProt Q9NZC4 1-300); settings: protein: recombinant; tags: N-terminal GST; dsDNA, one strand shown
# T5 sequence: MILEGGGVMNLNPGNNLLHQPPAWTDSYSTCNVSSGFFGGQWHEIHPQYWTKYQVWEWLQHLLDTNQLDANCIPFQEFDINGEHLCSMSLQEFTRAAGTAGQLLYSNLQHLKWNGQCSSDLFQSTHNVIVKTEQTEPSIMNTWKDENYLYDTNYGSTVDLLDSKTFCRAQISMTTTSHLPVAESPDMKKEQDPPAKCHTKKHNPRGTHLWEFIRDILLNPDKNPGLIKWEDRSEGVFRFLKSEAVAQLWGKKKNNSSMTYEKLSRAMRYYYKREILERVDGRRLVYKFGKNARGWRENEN
# Summary of the method: as §1
# SPI1 = SPI1 (Homo sapiens, UniProt P17947 1-270); settings: protein: recombinant; tags: N-terminal GST; dsDNA, one strand shown
# Summary of the method: as §1
# SPIB = SPIB (Homo sapiens, UniProt Q01892 1-262); settings: protein: recombinant; tags: N-terminal GST; dsDNA, one strand shown
# Summary of the method: as §1
# ELK3 = molecular target: T6, ELK3 (Homo sapiens, UniProt P41970 1-407); settings: protein: recombinant; tags: N-terminal GST; dsDNA, one strand shown
# T6 sequence: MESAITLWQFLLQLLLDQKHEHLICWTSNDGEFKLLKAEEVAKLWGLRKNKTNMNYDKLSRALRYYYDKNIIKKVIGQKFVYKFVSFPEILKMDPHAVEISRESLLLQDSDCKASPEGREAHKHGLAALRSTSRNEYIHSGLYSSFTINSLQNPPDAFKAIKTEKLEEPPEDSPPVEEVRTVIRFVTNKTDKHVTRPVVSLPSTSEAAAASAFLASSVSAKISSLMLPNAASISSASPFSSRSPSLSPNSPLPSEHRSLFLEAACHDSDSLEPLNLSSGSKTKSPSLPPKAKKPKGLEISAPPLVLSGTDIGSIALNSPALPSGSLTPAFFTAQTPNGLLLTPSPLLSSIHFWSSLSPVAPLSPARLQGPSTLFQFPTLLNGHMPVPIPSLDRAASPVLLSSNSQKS
# Summary of the method: as §1
# FEV = molecular target: T7, FEV (Homo sapiens, UniProt Q99581 1-238); settings: protein: recombinant; tags: N-terminal GST; dsDNA, one strand shown
# T7 sequence: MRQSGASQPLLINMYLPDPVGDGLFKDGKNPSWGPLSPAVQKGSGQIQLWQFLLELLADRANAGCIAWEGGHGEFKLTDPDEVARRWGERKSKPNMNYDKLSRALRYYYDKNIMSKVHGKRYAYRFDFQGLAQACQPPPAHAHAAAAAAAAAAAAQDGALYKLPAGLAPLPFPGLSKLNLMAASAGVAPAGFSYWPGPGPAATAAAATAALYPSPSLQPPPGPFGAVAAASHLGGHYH
# Summary of the method: as §1
# ETV5 = ETV5 (Homo sapiens, UniProt P41161 1-510); settings: protein: recombinant; tags: N-terminal GST; dsDNA, one strand shown
# Summary of the method: as §1
# HSF1 = HSF1 (Homo sapiens, UniProt Q00613 1-529); settings: protein: recombinant; tags: N-terminal GST; chain copies: 3; dsDNA, one strand shown
# Summary of the method: as §1
# SPIC = molecular target: T8, SPIC (Homo sapiens, UniProt Q8N5J4 1-248); settings: protein: recombinant; tags: N-terminal GST; dsDNA, one strand shown
# T8 sequence: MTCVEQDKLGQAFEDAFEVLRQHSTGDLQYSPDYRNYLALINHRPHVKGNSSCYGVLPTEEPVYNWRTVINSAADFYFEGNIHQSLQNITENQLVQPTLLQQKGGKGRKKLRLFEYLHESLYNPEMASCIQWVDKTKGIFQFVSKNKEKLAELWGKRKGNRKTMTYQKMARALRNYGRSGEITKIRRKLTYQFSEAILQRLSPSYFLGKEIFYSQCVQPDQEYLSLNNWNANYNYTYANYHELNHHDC
# Summary of the method: as §1
# ELF4 = ELF4 (Homo sapiens, UniProt Q99607 1-663); settings: protein: recombinant; tags: N-terminal GST; dsDNA, one strand shown
# Summary of the method: as §1
# ELK4 = molecular target: T9, ELK4 (Homo sapiens, UniProt P28324-2 1-405); settings: protein: recombinant; tags: N-terminal GST; dsDNA, one strand shown
# T9 sequence: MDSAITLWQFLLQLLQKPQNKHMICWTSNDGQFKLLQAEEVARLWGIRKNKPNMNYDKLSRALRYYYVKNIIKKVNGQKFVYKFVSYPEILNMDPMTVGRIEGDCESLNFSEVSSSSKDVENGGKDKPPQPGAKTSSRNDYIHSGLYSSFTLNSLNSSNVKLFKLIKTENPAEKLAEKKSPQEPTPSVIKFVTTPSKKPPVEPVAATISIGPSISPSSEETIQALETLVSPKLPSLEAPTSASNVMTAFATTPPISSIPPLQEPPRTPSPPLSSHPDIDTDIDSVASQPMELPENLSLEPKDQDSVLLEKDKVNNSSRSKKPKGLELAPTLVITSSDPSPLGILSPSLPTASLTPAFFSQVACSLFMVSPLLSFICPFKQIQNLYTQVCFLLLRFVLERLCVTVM
# Summary of the method: as §1
# ETV2 = molecular target: T10, ETV2 (Homo sapiens, UniProt O00321 1-342); settings: protein: recombinant; tags: N-terminal GST; dsDNA, one strand shown
# T10 sequence: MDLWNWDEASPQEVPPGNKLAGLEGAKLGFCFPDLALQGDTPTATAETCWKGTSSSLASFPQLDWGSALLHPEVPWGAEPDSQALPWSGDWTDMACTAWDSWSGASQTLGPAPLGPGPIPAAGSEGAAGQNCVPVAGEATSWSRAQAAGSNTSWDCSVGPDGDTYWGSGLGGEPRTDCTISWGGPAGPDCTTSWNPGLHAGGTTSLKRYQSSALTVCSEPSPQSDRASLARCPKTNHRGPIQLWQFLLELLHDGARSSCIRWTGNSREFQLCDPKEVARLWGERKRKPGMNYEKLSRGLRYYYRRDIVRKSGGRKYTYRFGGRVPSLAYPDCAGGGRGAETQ
# Summary of the method: as §1
# ELF3 = molecular target: T11, ELF3 (Homo sapiens, UniProt P78545 1-371); settings: protein: recombinant; tags: N-terminal GST; dsDNA, one strand shown
# T11 sequence: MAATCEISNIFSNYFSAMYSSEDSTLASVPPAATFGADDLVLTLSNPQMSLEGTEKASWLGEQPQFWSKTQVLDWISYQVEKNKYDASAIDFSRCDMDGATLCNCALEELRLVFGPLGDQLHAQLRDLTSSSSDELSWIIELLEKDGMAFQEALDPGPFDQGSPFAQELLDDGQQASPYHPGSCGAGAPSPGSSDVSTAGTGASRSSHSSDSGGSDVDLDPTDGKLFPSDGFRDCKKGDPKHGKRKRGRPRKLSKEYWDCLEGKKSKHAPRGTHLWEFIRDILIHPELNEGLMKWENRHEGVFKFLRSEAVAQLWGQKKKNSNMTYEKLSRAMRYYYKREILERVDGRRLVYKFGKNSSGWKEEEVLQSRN
# Summary of the method: as §1
# CRX = CRX (Homo sapiens, UniProt O43186 1-299); settings: protein: recombinant; tags: N-terminal GST; dsDNA, one strand shown
# Summary of the method: as §1
# ETV1 = ETV1 (Homo sapiens, UniProt P50549 1-477); settings: protein: recombinant; tags: N-terminal GST; dsDNA, one strand shown
# Summary of the method: as §1
# ELF4, sequence (Q99607 whole entry): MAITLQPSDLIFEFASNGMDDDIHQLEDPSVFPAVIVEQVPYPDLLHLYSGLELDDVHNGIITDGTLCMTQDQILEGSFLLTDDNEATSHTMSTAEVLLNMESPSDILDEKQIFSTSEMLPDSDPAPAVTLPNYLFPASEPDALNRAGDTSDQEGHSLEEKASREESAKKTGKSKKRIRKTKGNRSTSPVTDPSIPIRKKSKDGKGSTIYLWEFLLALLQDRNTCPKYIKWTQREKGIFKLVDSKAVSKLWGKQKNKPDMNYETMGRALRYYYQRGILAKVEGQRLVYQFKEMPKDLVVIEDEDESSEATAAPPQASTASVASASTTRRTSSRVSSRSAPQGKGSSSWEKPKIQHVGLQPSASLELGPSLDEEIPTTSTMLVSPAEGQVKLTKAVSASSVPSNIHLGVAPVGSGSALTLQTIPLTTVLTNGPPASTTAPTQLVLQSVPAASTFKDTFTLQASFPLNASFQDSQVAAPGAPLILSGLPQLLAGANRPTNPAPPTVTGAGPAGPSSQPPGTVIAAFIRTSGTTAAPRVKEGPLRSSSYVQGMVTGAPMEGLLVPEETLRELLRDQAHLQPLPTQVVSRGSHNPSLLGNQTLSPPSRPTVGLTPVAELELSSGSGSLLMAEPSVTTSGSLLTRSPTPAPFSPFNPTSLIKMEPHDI
# ETV1, sequence (P50549 whole entry): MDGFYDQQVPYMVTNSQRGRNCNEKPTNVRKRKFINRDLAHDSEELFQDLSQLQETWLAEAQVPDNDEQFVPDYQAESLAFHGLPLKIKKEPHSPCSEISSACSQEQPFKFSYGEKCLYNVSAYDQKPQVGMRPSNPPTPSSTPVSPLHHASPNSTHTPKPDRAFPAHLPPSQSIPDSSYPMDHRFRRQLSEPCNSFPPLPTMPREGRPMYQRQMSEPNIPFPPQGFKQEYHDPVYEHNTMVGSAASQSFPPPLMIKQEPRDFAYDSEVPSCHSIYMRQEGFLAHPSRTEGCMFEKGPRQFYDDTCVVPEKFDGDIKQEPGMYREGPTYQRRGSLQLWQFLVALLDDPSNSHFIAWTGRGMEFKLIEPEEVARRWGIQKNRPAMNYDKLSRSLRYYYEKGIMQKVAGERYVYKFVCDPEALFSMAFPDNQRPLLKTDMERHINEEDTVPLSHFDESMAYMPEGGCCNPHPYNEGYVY
# ELF1, sequence (P32519 whole entry): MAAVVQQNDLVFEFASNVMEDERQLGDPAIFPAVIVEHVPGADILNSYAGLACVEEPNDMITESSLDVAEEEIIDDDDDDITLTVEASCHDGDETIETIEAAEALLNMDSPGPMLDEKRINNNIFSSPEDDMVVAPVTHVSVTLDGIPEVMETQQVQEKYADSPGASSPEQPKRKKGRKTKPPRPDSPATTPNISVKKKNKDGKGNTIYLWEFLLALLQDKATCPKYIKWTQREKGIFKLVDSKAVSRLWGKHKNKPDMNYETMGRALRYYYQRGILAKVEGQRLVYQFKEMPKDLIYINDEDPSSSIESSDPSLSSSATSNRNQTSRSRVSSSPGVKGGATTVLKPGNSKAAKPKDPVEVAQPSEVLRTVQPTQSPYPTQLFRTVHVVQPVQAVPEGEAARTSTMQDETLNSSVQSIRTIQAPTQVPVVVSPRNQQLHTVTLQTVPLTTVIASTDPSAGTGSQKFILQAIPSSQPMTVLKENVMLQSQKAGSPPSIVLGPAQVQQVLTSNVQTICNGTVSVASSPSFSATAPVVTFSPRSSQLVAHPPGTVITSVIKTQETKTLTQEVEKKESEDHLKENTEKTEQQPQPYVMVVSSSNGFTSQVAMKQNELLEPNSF
# ETV5, sequence (P41161 whole entry): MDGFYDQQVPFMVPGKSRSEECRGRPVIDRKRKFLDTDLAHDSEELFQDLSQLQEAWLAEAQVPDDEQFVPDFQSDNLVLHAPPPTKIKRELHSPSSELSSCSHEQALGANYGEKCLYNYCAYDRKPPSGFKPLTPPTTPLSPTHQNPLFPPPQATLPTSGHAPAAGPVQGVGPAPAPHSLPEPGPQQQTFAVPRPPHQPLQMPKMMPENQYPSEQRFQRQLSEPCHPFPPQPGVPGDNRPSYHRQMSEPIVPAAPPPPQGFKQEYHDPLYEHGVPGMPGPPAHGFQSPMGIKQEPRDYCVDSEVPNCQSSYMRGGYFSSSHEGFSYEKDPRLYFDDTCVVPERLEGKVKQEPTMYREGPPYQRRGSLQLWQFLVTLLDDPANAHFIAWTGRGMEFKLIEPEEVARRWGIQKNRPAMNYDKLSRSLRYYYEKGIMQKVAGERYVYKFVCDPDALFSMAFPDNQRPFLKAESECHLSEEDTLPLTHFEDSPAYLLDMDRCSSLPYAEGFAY
# CRX, sequence (O43186 whole entry): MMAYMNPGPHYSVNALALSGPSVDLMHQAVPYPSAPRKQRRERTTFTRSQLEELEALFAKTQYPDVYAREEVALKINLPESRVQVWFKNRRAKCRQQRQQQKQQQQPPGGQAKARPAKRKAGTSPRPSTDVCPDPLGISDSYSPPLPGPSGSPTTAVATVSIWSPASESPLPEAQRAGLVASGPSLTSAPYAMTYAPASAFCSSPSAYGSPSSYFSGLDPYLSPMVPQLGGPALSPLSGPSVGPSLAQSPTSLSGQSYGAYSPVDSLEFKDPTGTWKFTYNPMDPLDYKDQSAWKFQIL
# SPIB, sequence (Q01892 whole entry): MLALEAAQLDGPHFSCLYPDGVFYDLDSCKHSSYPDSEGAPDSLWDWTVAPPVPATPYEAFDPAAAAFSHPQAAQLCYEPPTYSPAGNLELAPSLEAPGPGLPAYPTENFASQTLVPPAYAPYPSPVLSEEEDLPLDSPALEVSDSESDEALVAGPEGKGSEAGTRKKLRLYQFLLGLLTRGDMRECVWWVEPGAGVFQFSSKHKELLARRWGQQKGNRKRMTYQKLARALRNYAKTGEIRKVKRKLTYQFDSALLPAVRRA
# HSF1, sequence (Q00613 whole entry): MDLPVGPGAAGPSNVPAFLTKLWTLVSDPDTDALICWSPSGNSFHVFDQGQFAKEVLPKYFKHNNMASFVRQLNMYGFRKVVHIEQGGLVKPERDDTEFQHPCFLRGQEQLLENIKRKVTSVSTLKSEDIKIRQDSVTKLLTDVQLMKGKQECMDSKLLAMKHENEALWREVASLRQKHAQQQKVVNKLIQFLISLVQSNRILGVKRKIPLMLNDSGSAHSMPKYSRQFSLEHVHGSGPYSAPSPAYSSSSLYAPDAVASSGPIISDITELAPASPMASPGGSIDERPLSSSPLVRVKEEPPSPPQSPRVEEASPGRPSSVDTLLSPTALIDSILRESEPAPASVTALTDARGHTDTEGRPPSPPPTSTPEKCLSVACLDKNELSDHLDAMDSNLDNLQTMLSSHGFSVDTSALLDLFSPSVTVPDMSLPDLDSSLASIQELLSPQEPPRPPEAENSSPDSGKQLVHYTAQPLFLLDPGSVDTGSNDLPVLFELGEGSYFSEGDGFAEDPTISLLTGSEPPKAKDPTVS
sequence,measurement,setting,value
CTAATA,binding signal,FLI1,"1.21 fold enrichment (6-mer frequency, TF over GST control)"
same,binding signal,ELK1,"1.15 fold enrichment (6-mer frequency, TF over GST control)"
same,binding signal,GABPA,"1.13 fold enrichment (6-mer frequency, TF over GST control)"
same,binding signal,ERG,"1.17 fold enrichment (6-mer frequency, TF over GST control)"
same,binding signal,ELF1,"1.19 fold enrichment (6-mer frequency, TF over GST control)"
same,binding signal,EHF,"1.25 fold enrichment (6-mer frequency, TF over GST control)"
same,binding signal,SPI1,"1.24 fold enrichment (6-mer frequency, TF over GST control)"
same,binding signal,SPIB,"1.17 fold enrichment (6-mer frequency, TF over GST control)"
same,binding signal,ELK3,"1.06 fold enrichment (6-mer frequency, TF over GST control)"
same,binding signal,FEV,"1.16 fold enrichment (6-mer frequency, TF over GST control)"
same,binding signal,ETV5,"1.21 fold enrichment (6-mer frequency, TF over GST control)"
same,binding signal,HSF1,"1.55 fold enrichment (6-mer frequency, TF over GST control)"
same,binding signal,SPIC,"1.29 fold enrichment (6-mer frequency, TF over GST control)"
same,binding signal,ELF4,"1.18 fold enrichment (6-mer frequency, TF over GST control)"
same,binding signal,ELK4,"1.1 fold enrichment (6-mer frequency, TF over GST control)"
same,binding signal,ETV2,"1.24 fold enrichment (6-mer frequency, TF over GST control)"
same,binding signal,ELF3,"1.16 fold enrichment (6-mer frequency, TF over GST control)"
same,binding signal,CRX,"2.09 fold enrichment (6-mer frequency, TF over GST control)"
same,binding signal,ETV1,"1.22 fold enrichment (6-mer frequency, TF over GST control)"
